We go through 20 molecules from PubChem BioAssay.

The test system of assay [1] is Human papillomavirus type 1a protein E7 (residues 44-93). The assay is described as follows: HPV1a E7 fragment binders on microarrays, primary screen, biochemical, small-molecule microarray, residues 44-93, 635 nm fluorescence (AID 1108).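 Also: E7 fragment applied at 1 µg/mL in TBST for 1 h at 4 C; score combines spot fluorescence with its signal to noise ratio.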 As to conditions: small-molecule microarray binding, fluorescence 635 nm; higher = more signal.
Assay [2] can be described thus: modulators of HCV replicon luciferase signal, primary screen, HCV replication inhibitor project, Huh7 cells, luciferase reporter (AID 1109).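 Also: huh7 hepatoma cells harbouring a luciferase neomycin HCV replicon reporter; luciferase luminescence as measure of HCV replicon replication; test concentration not given here.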 The settings on record: 48 h, higher = more signal.
Assay [3] concerns the target Left-right determination factor 2 (Homo sapiens) (UniProt O00292). The assay can be described thus: LEFTY2 binders on small-molecule microarrays, primary screen, biochemical, small-molecule microarray, 635 nm fluorescence scan (AID 1110). The settings on record: LEFTY2 binding, higher = more signal.
The target of assay [4] is Calmodulin-1 (Homo sapiens) (UniProt P0DP23). The assay can be described thus: CALM1 binders on microarrays, EGTA buffer, profiling panel, biochemical, small-molecule microarray, Cy5-labelled CALM1 (AID 1111).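 Also: labelled calmodulin applied in Tris saline Tween buffer holding calcium plus EGTA and DTT.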 As to conditions: Cy5-CALM1 binding fluorescence, higher = more signal.
Assay [5] has the same target. The assay can be described thus: calcium-bound CALM1 binders on microarrays, profiling panel, artefact control for SMM control-protein annotation, biochemical, small-molecule microarray, Cy5-labelled CALM1, plus calcium (AID 1112).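 Also: score merges spot fluorescence with signal to noise from triplicate slides.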 As to conditions: Cy5-CALM1 binding fluorescence, higher = more signal.
Assay [6] in a line: small-molecule microarray binders of probe aWnt5a, primary screen, biochemical, biotinylated probe, 635/667 nm fluorescence (AID 1113).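 Also: score merges 667 nm fluorescence intensity with signal-to-noise per printed feature.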 The settings on record: higher = more signal.
The nature of assay [7]: small-molecule microarray binders of probe aShh, primary screen, biochemical, biotinylated probe, 635/667 nm fluorescence (AID 1114).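 Also: probe is biotin-labelled aShh protein from a stem cell growth factor screen; measures binding of labelled protein to compounds printed on the slide; score merges feature fluorescence at 667 nm with signal-to-noise.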 As to conditions: higher = more signal.
Assay [8] in a line: small-molecule microarray binders of probe aNog, primary screen, biochemical, biotinylated probe, 635/667 nm fluorescence (AID 1115).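 Also: probe is biotinylated aNog protein used at 0.15 µg/mL for 1 h at 4 C; z-score combines 667 nm fluorescence of each spot with its signal to noise.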 As to conditions: higher = more signal.
In assay [9] the target is Torsin-1A-interacting protein 1 (Homo sapiens) (UniProt Q5JTV8). The assay can be described thus: LAP1 binders from COS7 cell lysate, primary screen, small-molecule microarray, 635/667 nm fluorescence (AID 1116). As to conditions: COS7-hLAP1 lysate binding, 635 nm fluorescence, higher = more signal.
Torsin-1A-interacting protein 1 (Homo sapiens), sequence (Q5JTV8 whole entry, looked up): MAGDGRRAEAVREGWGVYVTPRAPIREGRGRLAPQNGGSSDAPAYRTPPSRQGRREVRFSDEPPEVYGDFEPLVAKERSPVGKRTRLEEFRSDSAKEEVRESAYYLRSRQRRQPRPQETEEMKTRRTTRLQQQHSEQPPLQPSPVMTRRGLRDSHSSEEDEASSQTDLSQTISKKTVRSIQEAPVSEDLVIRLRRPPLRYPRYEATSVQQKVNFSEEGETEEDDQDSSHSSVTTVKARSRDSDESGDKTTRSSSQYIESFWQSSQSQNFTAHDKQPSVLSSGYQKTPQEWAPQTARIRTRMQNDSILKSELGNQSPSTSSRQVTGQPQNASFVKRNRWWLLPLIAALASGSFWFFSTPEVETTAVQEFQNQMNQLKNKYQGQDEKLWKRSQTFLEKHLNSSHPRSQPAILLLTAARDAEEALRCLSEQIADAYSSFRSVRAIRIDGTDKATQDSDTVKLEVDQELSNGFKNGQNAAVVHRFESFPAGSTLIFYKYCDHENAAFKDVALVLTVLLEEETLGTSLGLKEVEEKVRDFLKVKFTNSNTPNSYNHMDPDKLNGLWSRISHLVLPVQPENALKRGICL
The target of assay [10] is Alpha-bungarotoxin (Bungarus multicinctus) (UniProt P60615). The assay is described as follows: alpha-bungarotoxin binders on microarray, profiling panel, artefact control for SMM control protein annotation, biochemical, small-molecule microarray, Alexa647 label, 635/667 nm fluorescence (AID 1117). As to conditions: alpha-BTX-A647 binding fluorescence, higher = more signal.
Alpha-bungarotoxin (Bungarus multicinctus), sequence (P60615 whole entry, looked up): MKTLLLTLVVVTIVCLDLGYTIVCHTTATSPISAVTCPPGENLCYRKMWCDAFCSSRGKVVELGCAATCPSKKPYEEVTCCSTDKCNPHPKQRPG

Left-right determination factor 2 (Homo sapiens), sequence (O00292 whole entry, looked up): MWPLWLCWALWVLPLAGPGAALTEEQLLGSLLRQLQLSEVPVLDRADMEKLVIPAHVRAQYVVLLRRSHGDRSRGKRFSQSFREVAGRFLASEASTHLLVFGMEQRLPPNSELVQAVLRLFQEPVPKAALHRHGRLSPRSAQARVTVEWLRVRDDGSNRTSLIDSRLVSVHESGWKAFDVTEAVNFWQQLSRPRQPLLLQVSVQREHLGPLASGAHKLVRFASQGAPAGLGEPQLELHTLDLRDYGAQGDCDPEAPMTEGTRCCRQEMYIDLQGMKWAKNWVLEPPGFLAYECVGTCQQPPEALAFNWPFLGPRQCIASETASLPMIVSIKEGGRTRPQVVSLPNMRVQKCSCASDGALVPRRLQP

For `O=C1NCC(=O)N2[C@@H]1C[C@@H](C(=O)O)[C@H]2c1ccc(O)cc1`, the composite z-score is 1.4 in assay [1]; 0.834 in [3]; 0.458 in [4]; -0.451 in assay [5]; -0.0758 in assay [6]; 0.123 in [7]. The results for the composite z-score in [8], in [9] and in assay [10] were -0.36, -0.0956 and 0.707, respectively. This molecule registered a z-score in [2] of 2.63.

Regarding `C=CCOC(=O)[C@@H]1[C@H]2C(=O)O[C@H](c3ccccc3)[C@H](c3ccccc3)N2[C@H](c2ccc(OCCOC(=O)[C@H]3C[C@H]4C(=O)N[C@@H](CCCCNC(C)=O)C(=O)N4[C@H]3c3cccc(OCCO)c3)cc2)[C@@]12C(=O)Nc1ccc(I)cc12`, the composite z-score in [1] was 0.721; in assay [3], 0.642; in assay [4], 0.277; in assay [5], -0.759; in assay [6] it was -0.096; in assay [7] it was 0.0725. For the same molecule, the composite z-score is -0.0317 in assay [8], 0.97 in assay [9] and 1.54 in assay [10]. The same molecule had a z-score in assay [2] of -1.03.

Turning to `C=C1C2CC3C(=C4C(CO[C@@H]4[C@H]4CCCN4S(=O)(=O)c4ccccc4[N+](=O)[O-])C4C(=O)N(C)C(=O)C34)CC2C(=O)N1C` (stereo not given in full), the composite z-score is -1.04 in assay [1]; 0.0437 in [3]; -0.0741 in assay [4]; -0.0942 in [5]; -0.152 in assay [6]; -0.0769 in [7]. Further, the composite z-score in assay [8] was 0.0473; in assay [9], 0.231; in [10], 0.26. For the same molecule, in assay [2], the z-score was -0.979.

On to `COc1ccc([Si](C)(C)[C@@H]2[C@@H](CCn3cc([C@H](O)c4ccccc4)nn3)O[C@]3(C(=O)N(Cc4ccc(N5CCOC5=O)cc4)c4ccccc43)[C@H]2C)cc1`, for which the composite z-score in [1] is 1.11; in assay [3], 0.846; in assay [4], 0.142; in [5], -0.488; in assay [6] it was -0.0179; in assay [7], 0.0224. In addition, the figures for the composite z-score in assay [8], in [9] and in [10] were -0.0675, 1.74 and 1.06, respectively. This molecule also had a z-score in assay [2] of -2.29.

Turning to `COc1ccc([Si](C)(C)[C@H]2[C@H](CCn3cc(CCO)nn3)O[C@@]3(C(=O)N(Cc4ccc(N5C(=O)c6cccc7cccc5c67)cc4)c4ccccc43)[C@@H]2C)cc1`, the composite z-score in assay [1] was 1.4; in [3], 0.691; in assay [4] it was 0.778; in assay [5], 0.487; in [6], -0.117; in assay [7] it was 0.0121. Besides, the results for the composite z-score in assay [8], in assay [9] and in [10] were 0.298, 0.537 and 1.08, respectively. This molecule showed a z-score in assay [2] of -5.13.

Consider `O=C(O)[C@H]1C[C@H]2C(=O)N3CCC[C@H]3C(=O)N2[C@H]1c1cccc(OCCO)c1`, for which the composite z-score in assay [1] is 1.1; in assay [3] it was 0.266; in [4], 0.0384; in [5], 0.286; in assay [6] it was -0.0944; in assay [7] it was -0.167. Moreover, the composite z-score in assay [8] is 0.0951; in assay [9] it was 0.83; in assay [10], 1.67. Also, the z-score in [2] was 1.55.

Take `COCCOC(=O)N1C(=O)[C@@]2(c3cc(C#CC4(O)CCCCCC4)ccc31)[C@H](C(N)=O)[C@H]1C(=O)O[C@H](c3ccccc3)[C@H](c3ccccc3)N1[C@@H]2c1ccc(O)cc1`: the composite z-score was 1.4 in assay [1]; 0.556 in assay [3]; 0.36 in [4]; -0.471 in assay [5]; -0.0203 in [6]; -0.206 in assay [7]. The composite z-score worked out at 0.225 in assay [8], 0.0793 in assay [9] and 0.74 in assay [10]. For the same molecule, in [2], the z-score is -1.39.

As for `COc1ccc([Si](C)(C)[C@@H]2[C@@H](CCO)O[C@]3(C(=O)N(Cc4cccc(N5C(=O)c6ccccc6Oc6ccccc65)c4)c4ccccc43)[C@H]2C)cc1`, the composite z-score was 0.405 in [1]; -0.704 in [3]; 0.949 in [4]; 0.646 in assay [5]; -0.208 in assay [6]; -0.221 in [7]. Moreover, the composite z-score in [8] was -0.0641; in assay [9], 0.0437; in assay [10] it was -0.115. In addition, the z-score in assay [2] was -4.56.

Consider `C=CC1c2cc(O)c(OC)cc2CCN1Cc1sc2ccccc2c1Cl` (stereo not given), for which the composite z-score is 1.38 in assay [1]; 0.0792 in [3]; 0.248 in [4]; 0.237 in [5]; -0.107 in [6]; 0.0796 in assay [7]. Further, the figures for the composite z-score in [8], in assay [9] and in [10] were -0.0132, 0.47 and 1.47, respectively. Besides, the z-score in assay [2] is -1.78.

For the molecule `COC(=O)[C@]1(CCS(=O)(=O)c2ccccc2)N=C(c2ccc(OCCCO)cc2)O[C@@H]1c1ccccc1CN=[N+]=[N-]`, the composite z-score is 1.41 in [1]; 0.0011 in assay [3]; 0.631 in assay [4]; -0.48 in assay [5]; 0.0785 in assay [6]; -0.0035 in [7]. In addition, the composite z-score in assay [8] stood at 1.02; in assay [9] it was 0.879; in [10] it was 0.969. Moreover, the z-score in assay [2] was -2.98.

Take `CC(C)(C)OC(=O)CC[C@@]1(C(=O)O)N=C(c2ccc(OCCCO)cc2)O[C@@H]1c1ccccc1`: the composite z-score in assay [1] is 1.16; in [3] it was -0.499; in assay [4], 0.357; in [5], 0.145; in assay [6], 0.0799; in assay [7] it was 0.0611. The composite z-score in assay [8] stood at 0.955; in assay [9], 0.117; in assay [10] it was 1.54. In assay [2], this molecule came in with a z-score of 0.344.

In the case of `NCCCCCCNC(=O)[C@@H]1C[C@@H]2C(=O)N3CCC[C@H]3C(=O)N2[C@@H]1c1ccc(O)cc1`, the composite z-score stood at 1.31 in assay [1]; 1.31 in assay [3]; 0.718 in assay [4]; 0.683 in [5]; 0.0049 in [6]; 0.0328 in assay [7]. Moreover, the composite z-score in assay [8] was -0.157; in assay [9], 0.557; in assay [10], 0.705. For the same molecule, the z-score in [2] amounted to 0.808.

In the case of `C=CCNC(=O)[C@H]1[C@@H]2C(=O)O[C@@H](c3ccccc3)[C@@H](c3ccccc3)N2[C@@H](c2ccccc2OCCO)[C@]12C(=O)N(C(=O)OCCOC)c1ccc(C#CC3=CCCCC3)cc12`, the composite z-score in assay [1] worked out at 1.43; in assay [3], 0.68; in assay [4], 1.63; in assay [5], 0.49; in [6] it was 0.125; in [7] it was 0.0915. Besides, the composite z-score worked out at 1.12 in assay [8], 0.794 in assay [9] and 1.4 in assay [10]. The molecule further registered a z-score in [2] of -3.34.

For the molecule `COC1(C)CN(Cc2ccccc2Br)[C@H](/C=C/c2ccccc2)[C@H](Cc2ccccc2)O1` (stereo not given in full), the composite z-score in assay [1] is -0.579; in [3], -0.137; in [4] it was -0.0755; in assay [5] it was -0.412; in [6], -0.176; in [7] it was -0.291. The composite z-score in assay [8] is -0.169; in assay [9], -0.631; in [10] it was -0.0462. In addition, the z-score in [2] is -1.58.

As for `O=C1OC[C@@H](c2ccccc2)N2CC(/C=C/c3ccccc3)=CC12` (stereo not given in full), the composite z-score in [1] is -1.13; in assay [3], -1.43; in assay [4], -0.353; in [5], -0.221; in [6] it was -0.284; in [7], -0.2. The composite z-score in assay [8] was -0.0118; in assay [9], -0.383; in assay [10], -0.273. The molecule also gave a z-score in [2] of -0.557.

With `C[C@]1(C(=O)O)c2ccccc2C(=O)N(Cc2ccccc2)[C@H]1c1ccc(CO)cc1`, the composite z-score is -0.633 in assay [1]; -2.19 in assay [3]; 0.139 in [4]; 1.2 in assay [5]; -0.204 in assay [6]; -0.291 in assay [7]. Besides, the composite z-score in [8] was 0.562; in [9], -0.0514; in assay [10], -1.04. For the same molecule, in [2], the z-score was -0.413.

On to `CO[C@H]1O[C@H](CO)[C@@H](OC(=O)Nc2ccccc2-c2ccccc2)[C@H](OC(=O)Nc2ccc3c(c2)OCO3)[C@@H]1OC(=O)Nc1ccc2c(c1)OCO2`, for which the composite z-score is 1.49 in assay [1]; 0.0086 in assay [3]; 1.24 in assay [4]; -0.499 in [5]; 0.0244 in assay [6]; 0.232 in assay [7]. Also, the composite z-score in assay [8] stood at 1.21; in [9], 0.541; in assay [10] it was 1.01. The molecule further came in with a z-score in assay [2] of -0.841.

With `COC(=O)[C@@]1(Cc2ccc(F)cc2)[C@H]2c3cc(C(=O)N4CCCC4)n(CCF)c3C[C@H]2CN1C(=O)c1ccccc1`, the composite z-score is 1.13 in assay [1]; -0.359 in assay [3]; 2.74 in assay [4]; 1.32 in assay [5]; 1.04 in assay [6]; 1.79 in assay [7]. Further, the composite z-score was 2.99 in assay [8], 2.42 in assay [9] and 0.602 in assay [10]. For the same molecule, in [2], the z-score was -1.43.

Regarding `C=CC[C@@H](OC(=O)Nc1ccc(OC)cc1)c1ccc(OCCO)cc1`, the composite z-score in [1] is -1.65; in assay [3] it was -1.8; in [4], -1.4; in assay [5] it was -0.819; in assay [6], -0.224; in assay [7] it was 0.0723. The composite z-score in [8] is -0.364; in assay [9] it was -0.326; in assay [10], -0.809. For the same molecule, in assay [2], the z-score turned out to be 1.51.

As for `O=C1NC(=O)C2C1C=CC(C(O)c1ccc(Br)cc1)N2Nc1ccccn1` (stereo not given), the composite z-score in assay [1] is -0.444; in [3], 0.727; in assay [4], -0.156; in assay [5] it was -0.435; in [6], 0.149; in assay [7] it was 0.254. Further, the composite z-score in assay [8] is 0.356; in assay [9] it was 0.531; in assay [10], 0.22. Moreover, the z-score in [2] amounted to 0.233.
